# In the supplement of paper PMC12067093, “Discovery and optimisation of a covalent ligand for TRIM25 and its application to targeted protein ubiquitination” (Chemical Science, 2025):
# About 21,000 targets were measured; listed, in parts, are those with the largest changes and a random draw of the rest.
# Biological target: CLIC1_O00299_191_LHIVQVVCKK (UniProt O00299)
# Test: probe-labelled cysteine peptide fold change vs DMSO (competition) (log2 fold change); higher = less target engagement (more negative = stronger competition)
# Conditions: THP-1, incubation time: 4 h
# 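Also: competitive chemoproteomic profiling in live THP-1 cells with an iodoacetamide desthiobiotin (IA-DTB) probe, comparing probe-labelled peptide intensities in compound-treated cells against DMSO-treated controls.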
compound,measurement,setting,value
CC1Cc2ccccc2N1C(=O)C1CCCN(C(=O)CCl)C1 (mixture of isomers) [TRIM25 ligand 11 (diastereomer mixture)],probe-labelled cysteine peptide fold change,10 µM,-0.428
same,probe-labelled cysteine peptide fold change,50 µM,-0.575
